# According to article PMC7862700, “An all-to-all approach to the identification of sequence-specific readers for epigenetic DNA modifications on cytosine”:
# Tests used:
# Experiment in all cases: DAPPL (digital affinity profiling via proximity ligation, sequencing); 10 mM Tris-HCl pH 7.5, 50 mM NaCl, 1 mM DTT, 4% glycerol, room temperature, 30 min; GST-TFs on glutathione beads, 16-mer random dsDNA library, 0.1% formaldehyde crosslink after washing; high values mean tight binding
# Conditions in all cases: protein: recombinant; tags: N-terminal GST; dsDNA, one strand shown
# ELK1 = target: T1, ELK1 (Homo sapiens, UniProt P19419 1-428)
# T1 sequence: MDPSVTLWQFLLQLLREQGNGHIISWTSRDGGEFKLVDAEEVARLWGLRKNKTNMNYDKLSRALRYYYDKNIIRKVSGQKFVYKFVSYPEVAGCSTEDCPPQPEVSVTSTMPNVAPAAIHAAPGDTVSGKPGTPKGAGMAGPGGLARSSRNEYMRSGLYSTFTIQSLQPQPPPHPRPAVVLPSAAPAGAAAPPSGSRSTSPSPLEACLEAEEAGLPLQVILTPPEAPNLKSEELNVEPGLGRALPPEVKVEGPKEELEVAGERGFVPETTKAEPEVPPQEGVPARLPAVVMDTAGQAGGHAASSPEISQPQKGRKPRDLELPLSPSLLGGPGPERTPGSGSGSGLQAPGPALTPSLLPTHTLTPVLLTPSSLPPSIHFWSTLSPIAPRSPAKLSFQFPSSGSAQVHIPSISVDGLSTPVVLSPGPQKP
# Procedure, shortened: (§1)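 Human transcription factors were made in yeast as GST fusions, captured on glutathione beads and barcoded with DNA. With a tag-only sample included, the pool was incubated with 200 nmole of a random double-stranded 16-mer DNA library in Tris/NaCl/DTT/glycerol buffer at room temperature for 30 min, then crosslinked with 0.1% formaldehyde after washing, ligated by proximity, amplified and sequenced. For binding signal, each hexamer's read frequency for a factor is divided by its frequency for the tag-only sample.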
# GABPA = target: T2, GABPA (Homo sapiens, UniProt Q06546 1-454)
# T2 sequence: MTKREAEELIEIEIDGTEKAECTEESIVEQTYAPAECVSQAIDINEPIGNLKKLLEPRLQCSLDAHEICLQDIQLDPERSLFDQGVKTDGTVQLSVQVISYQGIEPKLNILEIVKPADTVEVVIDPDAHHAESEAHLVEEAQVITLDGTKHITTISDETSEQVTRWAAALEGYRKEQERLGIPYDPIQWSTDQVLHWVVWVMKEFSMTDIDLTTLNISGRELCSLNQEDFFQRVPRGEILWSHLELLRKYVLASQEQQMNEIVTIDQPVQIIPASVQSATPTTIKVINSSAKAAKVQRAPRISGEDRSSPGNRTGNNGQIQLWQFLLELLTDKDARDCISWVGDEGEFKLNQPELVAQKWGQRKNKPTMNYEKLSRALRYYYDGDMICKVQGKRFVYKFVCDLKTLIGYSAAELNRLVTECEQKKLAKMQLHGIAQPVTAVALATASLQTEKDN
# Procedure, shortened: as §1
# ERG = target: T3, ERG (Homo sapiens, UniProt P11308 1-479)
# T3 sequence: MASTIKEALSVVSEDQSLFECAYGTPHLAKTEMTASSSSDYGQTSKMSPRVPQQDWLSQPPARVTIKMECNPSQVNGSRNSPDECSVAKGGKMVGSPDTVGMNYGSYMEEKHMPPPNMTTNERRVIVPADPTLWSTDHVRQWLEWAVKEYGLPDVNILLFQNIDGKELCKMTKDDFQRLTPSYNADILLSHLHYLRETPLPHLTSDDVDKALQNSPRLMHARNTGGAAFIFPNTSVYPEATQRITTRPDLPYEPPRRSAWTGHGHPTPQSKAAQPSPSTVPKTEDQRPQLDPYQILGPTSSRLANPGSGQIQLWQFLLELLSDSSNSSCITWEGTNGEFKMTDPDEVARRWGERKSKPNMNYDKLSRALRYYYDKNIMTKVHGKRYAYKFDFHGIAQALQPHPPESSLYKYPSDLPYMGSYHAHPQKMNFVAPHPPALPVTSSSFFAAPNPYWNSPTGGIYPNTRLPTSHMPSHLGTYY
# Procedure, shortened: as §1
# ELF1 = ELF1 (Homo sapiens, UniProt P32519 1-619)
# Procedure, shortened: as §1
# SPIB = SPIB (Homo sapiens, UniProt Q01892 1-262)
# Procedure, shortened: as §1
# SPIC = target: T4, SPIC (Homo sapiens, UniProt Q8N5J4 1-248)
# T4 sequence: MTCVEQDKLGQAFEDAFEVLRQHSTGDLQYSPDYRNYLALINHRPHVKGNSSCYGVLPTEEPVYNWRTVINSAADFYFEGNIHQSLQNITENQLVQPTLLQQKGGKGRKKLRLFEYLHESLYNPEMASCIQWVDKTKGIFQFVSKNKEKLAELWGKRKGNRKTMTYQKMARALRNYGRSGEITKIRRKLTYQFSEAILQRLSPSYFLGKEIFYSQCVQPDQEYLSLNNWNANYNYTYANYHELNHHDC
# Procedure, shortened: as §1
# ELF4 = ELF4 (Homo sapiens, UniProt Q99607 1-663)
# Procedure, shortened: as §1
# ELK4 = target: T5, ELK4 (Homo sapiens, UniProt P28324-2 1-405)
# T5 sequence: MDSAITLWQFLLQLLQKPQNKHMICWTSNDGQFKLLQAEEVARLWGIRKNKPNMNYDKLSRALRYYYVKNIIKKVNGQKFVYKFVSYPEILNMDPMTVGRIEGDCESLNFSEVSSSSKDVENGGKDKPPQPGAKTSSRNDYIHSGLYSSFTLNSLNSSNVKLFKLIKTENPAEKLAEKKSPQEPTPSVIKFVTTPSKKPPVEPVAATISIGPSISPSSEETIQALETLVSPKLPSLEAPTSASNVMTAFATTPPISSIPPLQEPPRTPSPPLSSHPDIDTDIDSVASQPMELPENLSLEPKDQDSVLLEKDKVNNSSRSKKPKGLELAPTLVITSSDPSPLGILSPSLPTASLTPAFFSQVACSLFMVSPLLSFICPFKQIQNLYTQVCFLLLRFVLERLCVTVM
# Procedure, shortened: as §1
# ELF3 = target: T6, ELF3 (Homo sapiens, UniProt P78545 1-371)
# T6 sequence: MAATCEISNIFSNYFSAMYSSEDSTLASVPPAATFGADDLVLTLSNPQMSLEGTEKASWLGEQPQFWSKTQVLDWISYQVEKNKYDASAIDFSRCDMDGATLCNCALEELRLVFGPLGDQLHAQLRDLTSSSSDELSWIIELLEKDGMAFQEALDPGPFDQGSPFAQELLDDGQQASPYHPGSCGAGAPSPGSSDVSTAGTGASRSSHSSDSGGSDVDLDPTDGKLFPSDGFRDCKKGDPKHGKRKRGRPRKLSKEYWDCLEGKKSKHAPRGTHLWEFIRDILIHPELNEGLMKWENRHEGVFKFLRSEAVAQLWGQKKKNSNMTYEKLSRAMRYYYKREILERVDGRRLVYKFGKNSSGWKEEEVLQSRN
# Procedure, shortened: as §1
# ETV1 = ETV1 (Homo sapiens, UniProt P50549 1-477)
# Procedure, shortened: as §1
# ERF = target: T7, ERF (Homo sapiens, UniProt P50548 1-548)
# T7 sequence: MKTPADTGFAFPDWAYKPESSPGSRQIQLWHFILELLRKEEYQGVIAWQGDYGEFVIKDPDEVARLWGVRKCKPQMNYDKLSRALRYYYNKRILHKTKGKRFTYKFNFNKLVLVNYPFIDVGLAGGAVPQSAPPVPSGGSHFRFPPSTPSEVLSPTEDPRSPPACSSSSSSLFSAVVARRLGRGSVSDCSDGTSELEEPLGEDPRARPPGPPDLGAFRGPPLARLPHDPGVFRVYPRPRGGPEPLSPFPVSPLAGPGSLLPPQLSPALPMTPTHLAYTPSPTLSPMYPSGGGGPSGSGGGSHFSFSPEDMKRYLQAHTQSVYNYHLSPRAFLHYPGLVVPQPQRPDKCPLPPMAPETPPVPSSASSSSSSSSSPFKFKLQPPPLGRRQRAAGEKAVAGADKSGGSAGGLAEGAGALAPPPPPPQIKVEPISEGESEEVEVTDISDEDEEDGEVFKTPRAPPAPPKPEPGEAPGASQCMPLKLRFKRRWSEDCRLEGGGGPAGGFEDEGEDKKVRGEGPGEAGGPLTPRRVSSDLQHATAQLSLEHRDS
# Procedure, shortened: as §1
# ETV3L = target: T8, ETV3L (Homo sapiens, UniProt Q6ZN32 1-361)
# T8 sequence: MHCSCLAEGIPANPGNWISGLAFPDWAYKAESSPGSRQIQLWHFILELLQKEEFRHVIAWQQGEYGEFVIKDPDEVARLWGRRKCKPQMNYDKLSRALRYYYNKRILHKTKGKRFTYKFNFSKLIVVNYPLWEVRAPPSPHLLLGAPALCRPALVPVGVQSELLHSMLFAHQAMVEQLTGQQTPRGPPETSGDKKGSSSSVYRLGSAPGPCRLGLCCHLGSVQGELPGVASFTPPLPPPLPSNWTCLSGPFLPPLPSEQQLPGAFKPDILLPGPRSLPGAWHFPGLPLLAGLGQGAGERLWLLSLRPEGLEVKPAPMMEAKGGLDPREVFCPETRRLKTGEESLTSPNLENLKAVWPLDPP
# Procedure, shortened: as §1
# ETS2 = target: T9, ETS2 (Homo sapiens, UniProt P15036 1-469)
# T9 sequence: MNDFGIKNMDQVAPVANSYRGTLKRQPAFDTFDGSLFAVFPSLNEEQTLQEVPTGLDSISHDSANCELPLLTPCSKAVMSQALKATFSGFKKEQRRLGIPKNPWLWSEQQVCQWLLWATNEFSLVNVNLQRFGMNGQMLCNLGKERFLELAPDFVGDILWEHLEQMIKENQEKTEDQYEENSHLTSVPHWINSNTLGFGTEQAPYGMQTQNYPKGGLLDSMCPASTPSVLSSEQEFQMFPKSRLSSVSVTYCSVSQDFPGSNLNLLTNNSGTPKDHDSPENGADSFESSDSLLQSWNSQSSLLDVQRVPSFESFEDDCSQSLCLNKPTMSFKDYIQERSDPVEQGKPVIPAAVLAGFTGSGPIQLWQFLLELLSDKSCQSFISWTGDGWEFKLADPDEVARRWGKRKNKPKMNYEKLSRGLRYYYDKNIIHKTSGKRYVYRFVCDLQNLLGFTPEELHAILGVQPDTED
# Procedure, shortened: as §1
# ETV7 = target: T10, ETV7 (Homo sapiens, UniProt Q9Y603 1-341)
# T10 sequence: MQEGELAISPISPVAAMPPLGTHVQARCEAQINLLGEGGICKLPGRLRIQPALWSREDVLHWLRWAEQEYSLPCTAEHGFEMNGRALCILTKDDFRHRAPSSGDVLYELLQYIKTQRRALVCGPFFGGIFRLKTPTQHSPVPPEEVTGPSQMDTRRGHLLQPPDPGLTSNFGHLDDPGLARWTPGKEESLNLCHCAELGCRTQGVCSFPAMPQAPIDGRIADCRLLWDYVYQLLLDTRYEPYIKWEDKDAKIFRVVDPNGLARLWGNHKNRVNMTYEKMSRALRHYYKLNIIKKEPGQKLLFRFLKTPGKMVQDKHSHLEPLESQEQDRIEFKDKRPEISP
# Procedure, shortened: as §1
# ETV3 = target: T11, ETV3 (Homo sapiens, UniProt P41162-2 1-143)
# T11 sequence: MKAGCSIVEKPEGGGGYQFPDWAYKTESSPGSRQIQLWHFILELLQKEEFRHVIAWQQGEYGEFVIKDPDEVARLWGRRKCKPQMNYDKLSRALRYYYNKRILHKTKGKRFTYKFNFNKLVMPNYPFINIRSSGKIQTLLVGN
# Procedure, shortened: as §1
# ETV6 = ETV6 (Homo sapiens, UniProt P41212 1-452)
# Procedure, shortened: as §1
# ELF4, sequence (Q99607 whole entry): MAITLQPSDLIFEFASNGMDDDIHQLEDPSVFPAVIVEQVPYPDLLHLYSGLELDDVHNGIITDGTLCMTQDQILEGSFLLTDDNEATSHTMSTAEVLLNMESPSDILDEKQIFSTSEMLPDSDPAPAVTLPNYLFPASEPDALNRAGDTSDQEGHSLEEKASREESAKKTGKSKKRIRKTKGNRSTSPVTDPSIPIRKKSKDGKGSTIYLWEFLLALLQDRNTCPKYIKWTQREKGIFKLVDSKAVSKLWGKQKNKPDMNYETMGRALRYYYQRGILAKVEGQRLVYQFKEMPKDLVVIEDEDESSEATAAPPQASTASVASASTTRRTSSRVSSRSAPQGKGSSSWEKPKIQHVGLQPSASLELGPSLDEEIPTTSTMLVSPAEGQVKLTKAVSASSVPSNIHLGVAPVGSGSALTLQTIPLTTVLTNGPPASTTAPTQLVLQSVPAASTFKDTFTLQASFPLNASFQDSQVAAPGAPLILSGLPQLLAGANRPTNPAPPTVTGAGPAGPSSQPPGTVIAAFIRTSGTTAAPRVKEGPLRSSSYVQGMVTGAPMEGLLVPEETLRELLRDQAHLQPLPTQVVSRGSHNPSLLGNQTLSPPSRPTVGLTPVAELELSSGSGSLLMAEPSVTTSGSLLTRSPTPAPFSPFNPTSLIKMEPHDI
# ETV6, sequence (P41212 whole entry): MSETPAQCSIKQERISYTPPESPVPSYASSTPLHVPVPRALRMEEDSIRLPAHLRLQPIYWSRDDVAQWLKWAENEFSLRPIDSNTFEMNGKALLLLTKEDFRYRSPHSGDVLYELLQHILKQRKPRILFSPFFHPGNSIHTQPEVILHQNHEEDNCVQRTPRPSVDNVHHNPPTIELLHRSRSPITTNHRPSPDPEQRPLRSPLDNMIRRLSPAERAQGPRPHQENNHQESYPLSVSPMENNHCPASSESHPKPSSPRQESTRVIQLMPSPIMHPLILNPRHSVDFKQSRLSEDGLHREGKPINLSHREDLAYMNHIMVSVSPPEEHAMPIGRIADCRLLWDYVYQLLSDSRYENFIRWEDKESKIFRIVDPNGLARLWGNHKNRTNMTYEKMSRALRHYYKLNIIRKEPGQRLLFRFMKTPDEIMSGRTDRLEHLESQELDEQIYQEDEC
# ETV1, sequence (P50549 whole entry): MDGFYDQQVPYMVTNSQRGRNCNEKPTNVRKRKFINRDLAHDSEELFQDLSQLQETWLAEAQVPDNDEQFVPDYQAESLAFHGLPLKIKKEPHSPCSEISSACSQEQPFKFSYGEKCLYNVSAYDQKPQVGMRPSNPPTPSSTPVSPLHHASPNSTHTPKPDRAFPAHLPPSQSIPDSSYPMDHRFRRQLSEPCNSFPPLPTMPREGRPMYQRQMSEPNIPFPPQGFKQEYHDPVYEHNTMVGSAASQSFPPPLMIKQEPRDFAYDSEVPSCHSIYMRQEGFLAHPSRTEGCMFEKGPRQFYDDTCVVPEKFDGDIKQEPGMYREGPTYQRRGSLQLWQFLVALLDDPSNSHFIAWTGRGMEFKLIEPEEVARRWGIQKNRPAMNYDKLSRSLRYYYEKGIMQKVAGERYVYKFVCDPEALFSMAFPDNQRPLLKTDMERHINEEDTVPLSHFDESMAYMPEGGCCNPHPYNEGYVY
# ELF1, sequence (P32519 whole entry): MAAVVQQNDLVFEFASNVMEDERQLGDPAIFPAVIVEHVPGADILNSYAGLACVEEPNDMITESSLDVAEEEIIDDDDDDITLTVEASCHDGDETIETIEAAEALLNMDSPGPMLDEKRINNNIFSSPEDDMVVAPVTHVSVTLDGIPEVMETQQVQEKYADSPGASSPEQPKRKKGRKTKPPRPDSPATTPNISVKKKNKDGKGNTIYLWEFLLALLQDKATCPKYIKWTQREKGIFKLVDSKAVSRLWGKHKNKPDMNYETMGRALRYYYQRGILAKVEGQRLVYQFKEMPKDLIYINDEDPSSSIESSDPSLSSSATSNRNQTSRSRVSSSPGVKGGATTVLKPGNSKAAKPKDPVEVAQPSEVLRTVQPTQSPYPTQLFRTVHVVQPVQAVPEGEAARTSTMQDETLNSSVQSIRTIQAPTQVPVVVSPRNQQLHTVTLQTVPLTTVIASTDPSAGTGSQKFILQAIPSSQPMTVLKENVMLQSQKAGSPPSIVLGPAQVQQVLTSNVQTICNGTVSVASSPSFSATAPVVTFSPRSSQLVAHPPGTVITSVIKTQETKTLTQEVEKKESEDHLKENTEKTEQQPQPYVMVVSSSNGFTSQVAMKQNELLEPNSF
# SPIB, sequence (Q01892 whole entry): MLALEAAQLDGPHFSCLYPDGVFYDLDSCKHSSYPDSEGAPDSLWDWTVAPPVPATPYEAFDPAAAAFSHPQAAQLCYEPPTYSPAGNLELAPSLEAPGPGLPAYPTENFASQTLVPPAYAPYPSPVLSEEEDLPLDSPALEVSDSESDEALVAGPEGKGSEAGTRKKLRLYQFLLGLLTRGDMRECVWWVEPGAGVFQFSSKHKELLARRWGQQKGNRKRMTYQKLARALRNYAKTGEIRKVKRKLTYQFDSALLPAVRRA
sequence,measurement,setting,value
TCAATC,binding signal,ELK1,"1.08 fold enrichment (6-mer frequency, TF over GST control)"
same,binding signal,GABPA,"1.13 fold enrichment (6-mer frequency, TF over GST control)"
same,binding signal,ERG,"1.04 fold enrichment (6-mer frequency, TF over GST control)"
same,binding signal,ELF1,"1.07 fold enrichment (6-mer frequency, TF over GST control)"
same,binding signal,SPIB,"1.04 fold enrichment (6-mer frequency, TF over GST control)"
same,binding signal,SPIC,"1.1 fold enrichment (6-mer frequency, TF over GST control)"
same,binding signal,ELF4,"1.06 fold enrichment (6-mer frequency, TF over GST control)"
same,binding signal,ELK4,"1.03 fold enrichment (6-mer frequency, TF over GST control)"
same,binding signal,ELF3,"1.09 fold enrichment (6-mer frequency, TF over GST control)"
same,binding signal,ETV1,"1.04 fold enrichment (6-mer frequency, TF over GST control)"
same,binding signal,ERF,"1.09 fold enrichment (6-mer frequency, TF over GST control)"
same,binding signal,ETV3L,"1.05 fold enrichment (6-mer frequency, TF over GST control)"
same,binding signal,ETS2,"1.04 fold enrichment (6-mer frequency, TF over GST control)"
same,binding signal,ETV7,"1.01 fold enrichment (6-mer frequency, TF over GST control)"
same,binding signal,ETV3,"1.01 fold enrichment (6-mer frequency, TF over GST control)"
same,binding signal,ETV6,"1.06 fold enrichment (6-mer frequency, TF over GST control)"
